How the values were obtained:
Type in all cases: functional
Plasmodium falciparum [1] = experiment: GSK_TCMDC: Inhibition of Plasmodium falciparum 3D7 in whole red blood cells, using parasite LDH activity as an index of growth. Test compounds present at 2uM
Plasmodium falciparum [2] = experiment: GSK_TCMDC: Inhibition of Plasmodium falciparum Dd2 in whole red blood cells, using parasite LDH activity as an index of growth. Test compounds present at 2uM
HepG2 = experiment: GSK_TCMDC: Percent inhibition of human HepG2 cell line. Test compounds present at 10uM.

| Structure (SMILES) | Inhibition (Plasmodium falciparum [1]) [%] | Inhibition (Plasmodium falciparum [2]) [%] | Inhibition (HepG2) [%] |
| --- | --- | --- | --- |
| O=C1C(c2ccccc2)=C(Nc2ccc([N+](=O)[O-])cc2)c2ccccc21 | 95 | 73 | 0 |
| CN(C(=O)NCCc1ccccc1)C1CCN(CCCCCNC(=O)/C=C/c2ccc(Cl)c(Cl)c2)CC1 | 93 | 11 | 43 |
| CCCCC(=O)N(CCOC)Cc1ccc(-c2ccc(CNCCC)cn2)cc1.O=C(O)C(F)(F)F | 99 | 68 | 30 |
| O=C(Nc1ccc(-c2cccc(-c3nc4ccccc4[nH]3)c2)cc1)Nc1ccc2c(c1)OCO2 | 100 | 65 | 55 |
| Cc1noc(C)c1C(=O)N1CCc2cc3nccc(N4CCN5CCC[C@H]5C4)c3cc21 | 93 | 9 | 7 |
| COc1ccc(C(F)(F)F)cc1N1CCN(CCCCNC(=O)c2ccc(NC(=O)c3ccc(Cl)cc3)cc2)CC1 | 94 | 1 | 12 |
| CNC(=O)c1cnc(Nc2ccc(N3CCN(C)CC3)cc2)nc1Nc1cccc(OC)c1.O=C(O)C(F)(F)F | 100 | 100 | 19 |
| CC(=O)c1nccc(C)c1N | 92 | 0 | 10 |
| CN(C)CCOc1cc(NC(=O)Nc2cccc([N+](=O)[O-])c2)ccc1I | 100 | 51 | 8 |
| COc1ccc2nccc([C@@H](O)CN3CCC(NC[C@H](Cc4ccccc4)NC(=O)OC(C)(C)C)CC3)c2c1.O=C(O)C(=O)O | 98 | 86 | 18 |
| COc1ccc(C=NN=c2cc(C)[nH]c3ccccc23)cc1OC | 91 | 8 | 19 |
| COc1cccc(Nc2nc(C)cc(NC3CCN(Cc4ccccc4)CC3)n2)c1 | 100 | 46 | 15 |
| CN(C)C(=O)O[C@@H]1CN[C@H](C#Cc2cc3ncnc(Nc4ccc5c(cnn5Cc5cccc(F)c5)c4)c3s2)C1.Cl | 97 | 68 | 0 |
| O=C(O)C(F)(F)F.O=S(=O)(NCCN1CCCC1)c1ccc(-c2ccc(CNCc3ccc(F)cc3)cc2)cc1 | 94 | 44 | 42 |
| Cc1cc(N/N=C/c2ccccc2[N+](=O)[O-])c2cccc(C)c2n1 | 99 | 100 | 0 |
| O=C(O)C(F)(F)F.OCCN1CCN(Cc2ccc(-c3cccc(-c4nc5ccccc5[nH]4)c3)cc2)CC1 | 96 | 16 | 32 |

| Structure (SMILES) | Inhibition (Plasmodium falciparum [1]) [%] | Inhibition (Plasmodium falciparum [2]) [%] | Inhibition (HepG2) [%] |
| --- | --- | --- | --- |
| Cc1cccc2nc(-c3ccc(-c4cccc(NC(=O)C(C)CN(C)C)c4)s3)[nH]c12 (stereo not drawn) | 92 | 69 | 12 |
| COc1ccc(C2C(C(=O)Nc3ccccc3)=C(C)Nc3c(C(=O)Nc4ccccc4)cnn32)cc1 (stereo not drawn) | 85 | 66 | 13 |
| COc1c(C2CCN(CCCCNC(=O)c3ccc(-c4ccc(C#N)cc4)c(O)c3)CC2)ccc2c1CCCC2.Cl | 100 | 78 | 35 |
| Cl.N=C(NC1CC1)c1ccc2[nH]c(CCCCCc3nc4cc(C(=N)NC5CC5)ccc4[nH]3)nc2c1 | 89 | 72 | 0 |
| Cl.N#Cc1cccc(-c2cccc(C(=O)NC3CCC(CCN4CCc5ccc(C#N)cc5CC4)CC3)c2)c1 (stereo not drawn) | 99 | 57 | 31 |
| COc1cccc(-c2nn(C)c3sc(C(=O)NCCN4CCN(c5ccccc5F)CC4)cc23)c1 | 85 | 40 | 9 |
| O=[N+]([O-])c1ccc(-c2ccc(C=NNc3nc(Nc4ccccc4)nc(Nc4ccccc4)n3)o2)cc1 | 91 | 12 | 0 |
| CCc1ccc2nc(-c3ccc(F)cc3)nc(SCC(=O)Nc3sc(C)c(C)c3C#N)c2c1 | 98 | 5 | 0 |
| COc1ccc2nccc([C@@H](O)CN3CCC(NCc4cc5c(Cl)cc(Cl)cc5[nH]4)CC3)c2c1.O=C(O)C(=O)O | 100 | 86 | 93 |
| CCn1c(-c2nonc2N)nc2c(-c3cccc(NC(=O)Nc4ccccc4OC)c3)ncc(OCCCN)c21.O=C(O)C(F)(F)F | 92 | 58 | 84 |
| Cl.N[C@@H](CCNC1CCN(c2cccc(C(F)(F)F)c2)CC1)Cc1ccc(F)c(F)c1 | 100 | 69 | 100 |
| O=C(NCc1ccc(Cl)c(Cl)c1)c1cc(CNC2CCNCC2)ccc1O | 82 | 2 | 2 |
| CCc1ccc(CN2CCC(CN(c3ccc(N4CCOCC4)c(F)c3)S(=O)(=O)c3ccc(C(C)(C)CC)cc3)CC2)cc1.Cl | 93 | 94 | 26 |
| Cl.O=S(=O)(c1ccc(OCc2ccc(Cl)cc2)cc1)c1cc2c(cc1OCc1ccccc1)CCN(CC1CC1)CC2 | 82 | 0 | 19 |
| Cc1cc(N[C@@H](Cc2ccccc2)C(=O)NCc2cccs2)nc(NCCOc2ccccc2)n1.O=C(O)C(F)(F)F | 93 | 31 | 2 |

— ChEMBL document CHEMBL1157539, “Thousands of chemical starting points for antimalarial lead identification” (Nature, 2010)
